Active and inactive are the calls of the source.

Test [1] relates to Plasmodium falciparum Sir2 (PF13_0152, Sir2A). The test can be described thus: pfSir2 binders on small-molecule microarrays, primary screen, biochemical, small-molecule microarray, 635 nm fluorescence (AID 1098).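 Also: score merges spot fluorescence intensity with its signal-to-noise ratio.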 The following applies: small-molecule microarray binding, fluorescence 635 nm; higher = more signal.
Test [2] in a line: small-molecule microarray binders of probe aDKK1, primary screen, biochemical, biotinylated probe, 635/667 nm fluorescence (AID 1099).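 Also: score merges 667nm spot fluorescence with signal to noise across triplicate slides.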 To be noted: higher = more signal.
The nature of test [3]: small-molecule microarray binders of probe aCHRDL2, primary screen, biochemical, biotinylated probe, 635/667 nm fluorescence (AID 1100). The following applies: higher = more signal.
Test [4] in a line: splicing luciferase reporter signal modulators, primary screen, spliceosome inhibition project, cell-based, HEK293, splice +/- reporter (AID 1101).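 Also: HEK293 cells carrying a splicing-competent luciferase reporter gene; test concentration not given here.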 To be noted: luminescence, 24 h, higher = more signal, called active from +8 up or from −8 down.
In test [5] the target is Fibroblast growth factor 10 (Homo sapiens) (UniProt O15520). The test can be described thus: FGF10 binders on small-molecule microarrays, primary screen, biochemical, small-molecule microarray, 635 nm fluorescence (AID 1102). To be noted: FGF10 binding, fluorescence 635 nm, higher = more signal.
The test system of test [6] is glycogen synthase kinase-3 (GSK3A per assay name; protocol says GSK3B). Put plainly: GSK3 binders on small-molecule microarrays, primary screen, biochemical, small-molecule microarray, 635 nm fluorescence, GSK3A (AID 1103). Also: the record names both GSK3A and GSK3B. The following applies: small-molecule microarray binding, fluorescence 635 nm; higher = more signal.
The target in test [7] is Epidermal growth factor receptor (Homo sapiens) (UniProt P00533). Put plainly: EGFR binders on small-molecule microarrays, primary screen, biochemical, small-molecule microarray, 635 nm fluorescence (AID 1104).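 Also: score merges 667 nm emission intensity with spot signal to noise over triplicate slides.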 To be noted: EGFR binding, higher = more signal.
For test [8], the target named is Follistatin-related protein 3 (Homo sapiens) (UniProt O95633). Put plainly: FSTL3 binders on small-molecule microarrays, primary screen, biochemical, small-molecule microarray, 635 nm fluorescence (AID 1105).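 Also: score merges emission near 667 nm and signal to noise per printed spot across three slides.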 To be noted: FSTL3 binding, higher = more signal.
The target in test [9] is Dickkopf-related protein 1 (Homo sapiens) (UniProt O94907). Put plainly: DKK1 binders on small-molecule microarrays, primary screen, biochemical, small-molecule microarray, 635 nm fluorescence scan (AID 1106).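 Also: score merges emission near 667 nm with signal to noise over three replicate slides.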 To be noted: DKK1 binding, higher = more signal.
Test [10] concerns Inhibin beta A chain (activin A). Put plainly: INHBA (activin A) binders on microarrays, primary screen, biochemical, small-molecule microarray, 635 nm fluorescence scan (AID 1107).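 Also: mouse activin A protein probed at 4.33 µg/mL on printed slides; score merges bound-protein fluorescence near 667 nm with spot signal-to-noise.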 To be noted: small-molecule microarray binding, higher = more signal.
Test [11] deals with Human papillomavirus type 1a protein E7 (residues 44-93). Put plainly: HPV1a E7 fragment binders on microarrays, primary screen, biochemical, small-molecule microarray, residues 44-93, 635 nm fluorescence (AID 1108).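 Also: E7 fragment applied at 1 µg/mL in TBST for 1 h at 4 C; score combines spot fluorescence with its signal to noise ratio.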 The following applies: small-molecule microarray binding, fluorescence 635 nm; higher = more signal.
A short description of test [12]: modulators of HCV replicon luciferase signal, primary screen, HCV replication inhibitor project, Huh7 cells, luciferase reporter (AID 1109).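 Also: huh7 hepatoma cells harbouring a luciferase neomycin HCV replicon reporter; luciferase luminescence as measure of HCV replicon replication; test concentration not given here.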 To be noted: 48 h, higher = more signal. (Replicon systems follow genome replication, usually without infectious particles.)
The target of test [13] is Left-right determination factor 2 (Homo sapiens) (UniProt O00292). The test can be described thus: LEFTY2 binders on small-molecule microarrays, primary screen, biochemical, small-molecule microarray, 635 nm fluorescence scan (AID 1110). To be noted: LEFTY2 binding, higher = more signal.
In test [14] the target is Calmodulin-1 (Homo sapiens) (UniProt P0DP23). The test can be described thus: CALM1 binders on microarrays, EGTA buffer, profiling panel, biochemical, small-molecule microarray, Cy5-labelled CALM1 (AID 1111).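 Also: labelled calmodulin applied in Tris saline Tween buffer holding calcium plus EGTA and DTT.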 The following applies: Cy5-CALM1 binding fluorescence, higher = more signal.
For test [15] the target is unchanged. The test can be described thus: calcium-bound CALM1 binders on microarrays, profiling panel, artefact control for SMM control-protein annotation, biochemical, small-molecule microarray, Cy5-labelled CALM1, plus calcium (AID 1112).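 Also: score merges spot fluorescence with signal to noise from triplicate slides.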 The following applies: Cy5-CALM1 binding fluorescence, higher = more signal.
Test [16] in a line: small-molecule microarray binders of probe aWnt5a, primary screen, biochemical, biotinylated probe, 635/667 nm fluorescence (AID 1113).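 Also: score merges 667 nm fluorescence intensity with signal-to-noise per printed feature.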 The following applies: higher = more signal.
A short description of test [17]: small-molecule microarray binders of probe aShh, primary screen, biochemical, biotinylated probe, 635/667 nm fluorescence (AID 1114).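 Also: probe is biotin-labelled aShh protein from a stem cell growth factor screen; measures binding of labelled protein to compounds printed on the slide; score merges feature fluorescence at 667 nm with signal-to-noise.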 To be noted: higher = more signal.
The nature of test [18]: small-molecule microarray binders of probe aNog, primary screen, biochemical, biotinylated probe, 635/667 nm fluorescence (AID 1115).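 Also: probe is biotinylated aNog protein used at 0.15 µg/mL for 1 h at 4 C; z-score combines 667 nm fluorescence of each spot with its signal to noise.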 The following applies: higher = more signal.
The target in test [19] is Torsin-1A-interacting protein 1 (Homo sapiens) (UniProt Q5JTV8). The test can be described thus: LAP1 binders from COS7 cell lysate, primary screen, small-molecule microarray, 635/667 nm fluorescence (AID 1116). To be noted: COS7-hLAP1 lysate binding, 635 nm fluorescence, higher = more signal.
Test [20] concerns the target Alpha-bungarotoxin (Bungarus multicinctus) (UniProt P60615). Put plainly: alpha-bungarotoxin binders on microarray, profiling panel, artefact control for SMM control protein annotation, biochemical, small-molecule microarray, Alexa647 label, 635/667 nm fluorescence (AID 1117). To be noted: alpha-BTX-A647 binding fluorescence, higher = more signal.

Sequence of Follistatin-related protein 3 (Homo sapiens) (O95633 whole entry, looked up): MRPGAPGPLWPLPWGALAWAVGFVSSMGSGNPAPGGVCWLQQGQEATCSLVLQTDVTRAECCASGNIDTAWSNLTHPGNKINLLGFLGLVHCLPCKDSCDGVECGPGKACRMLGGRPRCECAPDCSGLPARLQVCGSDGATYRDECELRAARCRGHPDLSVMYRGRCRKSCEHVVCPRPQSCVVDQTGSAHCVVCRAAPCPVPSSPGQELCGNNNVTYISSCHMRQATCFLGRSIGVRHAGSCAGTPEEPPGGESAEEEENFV
Sequence of Fibroblast growth factor 10 (Homo sapiens) (O15520 whole entry, looked up): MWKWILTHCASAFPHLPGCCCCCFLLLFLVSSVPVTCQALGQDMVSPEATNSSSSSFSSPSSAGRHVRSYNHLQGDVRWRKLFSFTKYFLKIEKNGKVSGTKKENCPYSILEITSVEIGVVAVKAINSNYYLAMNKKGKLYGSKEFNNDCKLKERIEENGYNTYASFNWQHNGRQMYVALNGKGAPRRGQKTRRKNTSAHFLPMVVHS
Sequence of Left-right determination factor 2 (Homo sapiens) (O00292 whole entry, looked up): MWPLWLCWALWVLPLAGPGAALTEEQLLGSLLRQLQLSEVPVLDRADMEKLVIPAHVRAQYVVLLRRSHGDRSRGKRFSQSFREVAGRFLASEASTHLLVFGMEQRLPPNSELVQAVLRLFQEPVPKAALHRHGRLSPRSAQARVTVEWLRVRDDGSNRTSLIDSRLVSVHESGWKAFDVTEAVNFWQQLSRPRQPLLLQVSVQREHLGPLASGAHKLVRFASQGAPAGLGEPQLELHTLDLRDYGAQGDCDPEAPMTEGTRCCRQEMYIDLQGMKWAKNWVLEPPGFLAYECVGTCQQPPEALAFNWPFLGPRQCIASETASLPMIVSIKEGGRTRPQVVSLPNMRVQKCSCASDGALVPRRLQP
Sequence of Dickkopf-related protein 1 (Homo sapiens) (O94907 whole entry, looked up): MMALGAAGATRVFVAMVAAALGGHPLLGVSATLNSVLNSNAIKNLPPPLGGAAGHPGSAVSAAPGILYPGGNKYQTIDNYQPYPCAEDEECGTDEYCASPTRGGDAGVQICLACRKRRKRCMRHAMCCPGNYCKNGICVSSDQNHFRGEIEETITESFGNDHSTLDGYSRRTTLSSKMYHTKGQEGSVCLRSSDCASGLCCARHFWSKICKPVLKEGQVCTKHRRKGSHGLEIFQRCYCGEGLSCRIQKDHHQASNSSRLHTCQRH
Sequence of Epidermal growth factor receptor (Homo sapiens) (P00533 whole entry, looked up): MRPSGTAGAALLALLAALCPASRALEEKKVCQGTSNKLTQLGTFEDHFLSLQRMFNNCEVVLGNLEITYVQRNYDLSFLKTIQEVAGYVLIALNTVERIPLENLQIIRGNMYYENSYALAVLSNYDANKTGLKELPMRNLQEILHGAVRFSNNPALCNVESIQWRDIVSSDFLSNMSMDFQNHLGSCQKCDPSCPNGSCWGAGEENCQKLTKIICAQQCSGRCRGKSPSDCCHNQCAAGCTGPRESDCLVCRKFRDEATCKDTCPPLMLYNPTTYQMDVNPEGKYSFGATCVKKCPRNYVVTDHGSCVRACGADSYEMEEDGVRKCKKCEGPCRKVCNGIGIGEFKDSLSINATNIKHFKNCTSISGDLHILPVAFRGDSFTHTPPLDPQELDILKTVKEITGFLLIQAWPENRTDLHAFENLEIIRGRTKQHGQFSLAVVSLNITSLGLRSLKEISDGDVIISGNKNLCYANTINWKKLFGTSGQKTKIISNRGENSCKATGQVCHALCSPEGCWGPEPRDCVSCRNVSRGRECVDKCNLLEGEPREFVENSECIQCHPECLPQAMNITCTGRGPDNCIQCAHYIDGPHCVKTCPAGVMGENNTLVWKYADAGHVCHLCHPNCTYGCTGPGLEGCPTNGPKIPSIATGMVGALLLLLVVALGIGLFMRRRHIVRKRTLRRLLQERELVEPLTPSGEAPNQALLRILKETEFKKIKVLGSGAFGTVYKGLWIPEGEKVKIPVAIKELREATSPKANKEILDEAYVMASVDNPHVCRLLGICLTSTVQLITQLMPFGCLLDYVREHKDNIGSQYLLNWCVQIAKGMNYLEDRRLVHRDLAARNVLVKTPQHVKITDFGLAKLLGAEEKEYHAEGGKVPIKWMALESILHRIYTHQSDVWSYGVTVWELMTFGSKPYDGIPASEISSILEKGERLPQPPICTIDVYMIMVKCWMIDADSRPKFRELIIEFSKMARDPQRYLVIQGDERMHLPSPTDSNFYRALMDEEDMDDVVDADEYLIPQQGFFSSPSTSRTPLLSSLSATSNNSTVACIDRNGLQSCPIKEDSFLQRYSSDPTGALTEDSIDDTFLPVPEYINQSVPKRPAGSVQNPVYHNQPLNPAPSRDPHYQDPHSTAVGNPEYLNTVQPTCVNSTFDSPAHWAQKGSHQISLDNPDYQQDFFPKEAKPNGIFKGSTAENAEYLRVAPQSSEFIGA
Sequence of Alpha-bungarotoxin (Bungarus multicinctus) (P60615 whole entry, looked up): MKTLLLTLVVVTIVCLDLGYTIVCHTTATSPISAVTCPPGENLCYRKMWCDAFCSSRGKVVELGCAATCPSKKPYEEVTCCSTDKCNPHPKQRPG
Sequence of Torsin-1A-interacting protein 1 (Homo sapiens) (Q5JTV8 whole entry, looked up): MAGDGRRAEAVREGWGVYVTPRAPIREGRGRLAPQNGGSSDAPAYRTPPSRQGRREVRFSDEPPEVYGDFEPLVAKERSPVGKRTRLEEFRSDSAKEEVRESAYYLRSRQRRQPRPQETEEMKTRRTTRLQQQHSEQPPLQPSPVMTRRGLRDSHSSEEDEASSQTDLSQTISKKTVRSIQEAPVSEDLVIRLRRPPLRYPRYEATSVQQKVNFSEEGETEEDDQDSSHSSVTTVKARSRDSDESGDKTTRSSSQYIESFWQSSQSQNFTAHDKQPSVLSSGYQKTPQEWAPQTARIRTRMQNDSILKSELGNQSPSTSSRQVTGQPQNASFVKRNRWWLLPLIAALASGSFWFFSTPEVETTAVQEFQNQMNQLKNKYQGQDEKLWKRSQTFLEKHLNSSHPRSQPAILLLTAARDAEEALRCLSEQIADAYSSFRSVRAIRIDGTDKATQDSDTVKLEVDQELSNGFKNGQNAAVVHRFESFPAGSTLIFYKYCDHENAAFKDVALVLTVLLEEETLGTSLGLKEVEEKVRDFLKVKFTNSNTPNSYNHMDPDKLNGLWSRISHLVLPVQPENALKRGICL

For the compound `CO[C@H]1O[C@H](CO)[C@@H](OC(=O)Nc2ccccc2)[C@H](OC(=O)Nc2ccc3c(c2)OCO3)[C@H]1OC(=O)Nc1ccc2c(c1)OCO2`, the composite z-score was 1.59 in test [1]; 0.666 in test [2]; 0.757 in [3]; 0.729 in test [5]; 0.741 in test [6]; -0.242 in test [7]. The composite z-score was 0.292 in test [8]; 0.0894 in [9]; 0.798 in [10]; 0.538 in test [11]; 0.452 in [13]; 1.65 in [14]. Besides, the composite z-score was -0.617 in test [15]; 0.0973 in test [16]; 0.0898 in test [17]; 1.19 in [18]; 1.51 in [19]; 0.485 in test [20]. For the same compound, the z-score in test [4] is -0.618 (inactive); in test [12], -1.04.
For `CC(C)CCC[C@@H](C)[C@H]1CC[C@@]2(C)C3=C(CC[C@]12C)[C@@]1(C)CC[C@H](OC(=O)CCl)C(C)(C)C1CC3` (stereo not given in full), the composite z-score was 0.346 in [1]; -0.0827 in [2]; -0.49 in [3]; 0.471 in [5]; 0.684 in [6]; 0.372 in [7]. The composite z-score was 0.675 in test [8]; 0.604 in test [9]; 0.0773 in test [10]; 0.637 in test [11]; 0.448 in [13]; -0.0581 in test [14]. Also, the composite z-score in test [15] is -0.552; in [16] it was 0.0115; in test [17] it was -0.424; in test [18], 0.0983; in [19], 0.247; in test [20] it was 0.587. The values for the z-score in test [4] and in test [12] were 0.0767 (inactive) and -0.143, respectively.
For `O=C1O[C@@H](c2ccccc2)[C@@H](c2ccccc2)N2[C@@H](c3ccc(OCCO)cc3)[C@]3(C(=O)Nc4ccc(C#CC5(O)CCCCCC5)cc43)[C@@H](C(=O)NC[C@H](O)c3ccccc3)[C@H]12`, the composite z-score in test [1] stood at 1.37; in test [2], 0.914; in [3], 0.864; in [5], 1.15; in test [6], 1.17; in test [7], 0.244. Moreover, the composite z-score is 1.25 in test [8]; 0.382 in test [9]; 0.42 in test [10]; 1.24 in test [11]; 0.497 in test [13]; 1.97 in test [14]. Besides, the composite z-score in test [15] was 0.638; in test [16] it was -0.0877; in test [17], 0.172; in [18] it was 1.21; in [19], 1.94; in [20] it was 2.42. For the same compound, the results for the z-score in [4] and in test [12] were -0.828 (inactive) and -2.06, respectively.
For the compound `C=C(/C(=C/C[C@H](OC(C)=O)c1cccc(OCCO)c1)c1cc(C(=O)OC)ccc1OC)C(C)C`, the composite z-score in test [1] is 0.86; in test [2], -0.0559; in [3] it was 0.132; in test [5] it was 0.306; in test [6], -0.116; in [7] it was -0.805. Moreover, the composite z-score in test [8] is -0.948; in test [9], -0.316; in test [10], 0.576; in [11], -0.0954; in test [13], -0.516; in test [14] it was -1. In addition, the composite z-score is -0.551 in test [15]; -0.124 in [16]; -0.0337 in test [17]; 0.209 in test [18]; 0.19 in test [19]; -1.33 in test [20]. The z-score in [4] is -0.846 (inactive); in [12], -0.556.
For `COCCOC(=O)N1C(=O)[C@@]2(c3cc(C#CCCO)ccc31)[C@H](c1ccccc1OCCO)N1[C@H](c3ccccc3)[C@H](c3ccccc3)OC(=O)[C@H]1[C@@H]2C(=O)NC[C@H](O)c1ccccc1`, the composite z-score in [1] was 1.34; in test [2] it was 0.704; in [3], 0.416; in test [5], 1.16; in test [6], 1.22; in test [7] it was 0.2. Further, the composite z-score in [8] is 1.35; in [9], 0.74; in test [10], 0.274; in test [11], 0.722; in test [13], 0.449; in test [14] it was 1.11. In addition, the composite z-score in test [15] was 0.678; in test [16], -0.0512; in test [17] it was 0.275; in test [18], 0.482; in test [19] it was 1.38; in [20], 1.89. For the same compound, the values for the z-score in test [4] and in test [12] were -0.428 (inactive) and -1.53, respectively.

For the origin of these results see PubChem BioAssay.
